About 83,000 compounds went through this panel and 20% of them were active in at least one assay; those are over-represented in the sample as a whole.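 Testing used 96-well plates and a 48-hour single-concentration exposure. Example: -40 means 40% of the starting cells died.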 Activity calls are given as the source filed them. How the source made its calls: active means growth percent below 10; inactive means the rest.
What follows are molecules tested on T-47D breast (assay: NCI-60 one-dose screen, 48 h (100 = growth as untreated, 0 = no growth, -100 = all killed)). Details: 10 µM unless noted.

SMILES	growth
CCOC(=O)c1sc(NS(=O)(=O)c2ccccc2)nc1C	111% (inactive)
Cc1nc(NC(=S)Nc2ccc(F)cc2)sc1C(=O)NNC(=S)Nc1ccc(F)cc1	35.6% (inactive)
N#Cc1c(N)nc(Nc2nc3ccccc3[nH]2)nc1-c1ccc(Cl)cc1	93.8% (inactive)
O=C(Nc1ccc(-n2cc(-c3ccncc3)c(-c3ccc(Cl)c(O)c3)n2)cc1)c1cc(C(F)(F)F)cc(C(F)(F)F)c1	47.9% (inactive)
CC(=O)Nc1nc(C)c(C(=O)NN)s1	85.9% (inactive)
CC(=O)Nc1nc(C)c(C(=O)NNS(=O)(=O)c2ccccc2)s1	114% (inactive)
Cc1[nH]n(C(=S)Nc2nc3cc(Cl)c(F)cc3s2)c(=O)c1N=Nc1ccc(F)c(Cl)c1	79.6% (inactive)
O=C(c1ccccc1)c1ccccc1-c1ccccc1	27% (inactive)
O=C(N/N=C\c1ccc(-c2ccc(Br)cc2)o1)c1cc2oc(-c3cccc(C(F)(F)F)c3)cc2[nH]1	101% (inactive)
COc1cccc(NC(=O)NCCNc2nccc(-c3c(-c4ccc(F)cc4)nc4sccn34)n2)c1	71.8% (inactive)
CC(=O)NNC(=O)c1sc(NC(C)=O)nc1C	76.5% (inactive)
Nc1nc(-c2cccc(Br)c2)cc(-c2cc3ccccc3oc2=O)n1	83.2% (inactive)
COC(=O)C(Cc1cnc[nH]1)N1CC(=O)N2[C@@H](c3ccccc3)SC[C@H]2C1=O (stereo not given in full)	108% (inactive)
NCCCOc1cc(Cl)ccc1NC(=O)c1cc2ccccc2cc1OCCCN	-70.5% (active)
COc1ccc2c(c1)cn1c3ccc(O)cc3[nH]c(=O)c21	37.2% (inactive)
CC(=O)N1CCN(CCNC(=O)n2cc(-c3ccncc3)c(-c3cc(O)cc(Cl)c3)n2)CC1	100% (inactive)
CC(=O)N1CCN(CCNC(=O)n2cc(-c3ccncc3)c(-c3ccc(O)c(Cl)c3)n2)CC1	112% (inactive)

SMILES	growth
O=S(=O)(O)CCI	99.4% (inactive)
COC(=O)[C@@H]1[C@H](O)[C@H](C)[C@H](O)[C@H](C)/C=C\C=C(C)C(=O)Nc2c(C)c(OC(C)=O)c3c(c2O)C(=O)C(C)=C2OCOC(=C23)C(C)=C[C@@](C)(O)[C@H](O)[C@@H](C)[C@H]1OC(C)=O	118% (inactive)
O=C1OC(c2ccc(-c3ccccc3)cc2)=C/C1=C/c1c2ccccc2cc2ccccc12	102% (inactive)
O=c1[nH]c2cc(O)ccc2n2cc3c(F)cccc3c12	39.1% (inactive)
OC(c1ccccc1)(c1ccccc1)C(F)(F)F	92.1% (inactive)
CC(C)CCCCCOC(=O)c1ccccc1SSc1ccccc1C(=O)OCCCCCC(C)C	89.6% (inactive)
CCN(CC)c1ccc2nc3ccc(N=Nc4ccc(O)cc4)cc3[n+](-c3ccccc3)c2c1	32.7% (inactive)
O=C(Nc1ccc(-n2cc(-c3ccncc3)c(-c3ccc(Cl)c(O)c3)n2)cc1)c1ccc(Cl)c(Cl)c1	71.9% (inactive)
O=[N+]([O-])c1ccc(-c2ncc(-c3ccc(O)cc3O)[nH]2)cc1	102% (inactive)
Cc1nc(NC(=O)NC2CCCCC2)sc1C(=O)NN	112% (inactive)
CCS(=O)(=O)N[C@@H]1O[C@H](COC(C)=O)C(OC(C)=O)[C@H](OC(C)=O)C1OC(C)=O (stereo not given in full)	90.7% (inactive)
COc1ccc2cn3c4ccc(O)cc4[nH]c(=O)c3c2c1	33.9% (inactive)
COc1ccc(C2CC(=O)c3c(O)cc(OC4OC(COC5OC(C)C(O)C(O)C5O)C(O)C(O)C4O)cc3O2)cc1O (stereo not given)	121% (inactive)
CCCCn1c(Cc2ccc(OC)cc2)nc2cc(OC)c(OC)cc2c1=O	57% (inactive)
COc1ccc2cc(C(C)C(=O)Nc3ccc(S(=O)(=O)Nc4cc(C)on4)cc3)ccc2c1 (stereo not given)	84.8% (inactive)
CC(C)(C)c1ccc(OCCOC(=O)CBr)cc1	94.2% (inactive)

Each molecule was assayed on BT-549 breast in the same assay as above. Details: 10 µM unless noted.

SMILES	growth
COc1ccccc1C(=O)Nc1cccc(-c2cc(=O)c3c(OC)c(OC)c(OC)cc3o2)c1	45.9% (inactive)
COc1cc2ncnc(-n3ncc4cc(NC(=O)Nc5ccc(Cl)c(C)c5)ccc43)c2cc1OC	89.7% (inactive)
COC(=O)/C=C/c1cc(O)c2oc(-c3ccc(O)c(O)c3)c(C(=O)OC)c2c1	46.6% (inactive)
[N-]=[N+]=Nc1ncc(-c2ccc(C(F)(F)F)cc2)c(NC2CCCCCC2)n1	45.4% [100 µM] (inactive)
Nc1nc2c(c3cnccc13)C(c1cccc(Br)c1)Cc1cnccc1-2 (stereo not given)	-15.6% (active)
c1cc[c]([Bi]([c]2ccccc2)[c]2ccccc2)cc1	96.8% (inactive)
CCC(C)C1NC(=O)C(CC(C)C)NC(=O)C(C)NC(=O)C(C(C)C)NC(=O)C(CCCCN)NC(=O)C(CC(C)C)NC(=O)C(C(C)C)NC(=O)[C@H](C)NC(=O)C(C(C)CC)NC(=O)C(CCCN=C(N)N)NC(=O)C(CCCCN)NC(=O)C(CCCN=C(N)N)NC(=O)C(CCCCN)NC(=O)C([C@H](C)CC)NC(=O)C(CCCCN)NC1=O (stereo not given in full)	14.4% (inactive)

From PubChem BioAssay (NCI)
